In PubChem BioAssay (NCI) one finds growth data, which are given here for 8 molecules.

Test systems include NCI-H23 lung; NCI-H322M lung; HOP-62 NSCLC; NCI-H460 lung; HOP-92 NSCLC; NCI-H522 lung; A549/ATCC NSCLC; 786-0 renal; COLO 205 colon; DU-145 prostate; K-562 leukemia; MALME-3M melanoma; MDA-MB-231 breast; RXF 393 renal; SF-268 CNS; SF-295 CNS; SF-539 CNS; UACC-257 melanoma; M14 melanoma.
Common to all, as to assay: NCI-60 one-dose screen, 48 h (100 = growth as untreated, 0 = no growth, -100 = all killed)
Holding throughout (conditions): 10 µM unless noted

About 83,000 compounds went through this panel and 20% of them were active in at least one assay; those are over-represented in the sample as a whole.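 For each line, cells grew in 96-well plates with the test compound present at a single concentration for 48 hours.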 Unmarked numbers belong to inactive results. Active and inactive are the calls of the source. The calls were made as follows: active = growth percent below 10; inactive = the rest.

For `Cc1cccc(C)c1NCc1nnc(-c2ccc(O)cc2)o1`, the growth in the assay on NCI-H23 lung was 91.1%; in the assay with NCI-H322M lung, 98.9%; in the assay on HOP-62 NSCLC, 111%; with NCI-H460 lung, 96.9%; with HOP-92 NSCLC, 88.3%; in the assay on NCI-H522 lung, 97.1%. Moreover, the growth in the assay on A549/ATCC NSCLC is 104%; in the assay on 786-0 renal it was 102%; with COLO 205 colon, 97.3%; in the assay with DU-145 prostate, 110%; in the assay on K-562 leukemia, 126%; in the assay on MALME-3M melanoma it was 101%. The growth was 103% in the assay on MDA-MB-231 breast; 108% with RXF 393 renal; 101% in the assay on SF-268 CNS; 96.5% in the assay on SF-295 CNS; 97.8% in the assay on SF-539 CNS; 111% in the assay with UACC-257 melanoma. Further, the growth in the assay on M14 melanoma was 98.5%.
Regarding `CCOC(=O)NC(Cc1ccccc1)c1ccccc1` (configuration not stated), the growth is 98.4% in the assay on NCI-H23 lung; 114% in the assay on NCI-H322M lung; 99.6% in the assay with HOP-62 NSCLC; 111% in the assay on NCI-H460 lung; 87.4% with HOP-92 NSCLC; 87.1% in the assay with NCI-H522 lung. The growth in the assay on A549/ATCC NSCLC is 99.1%; in the assay on 786-0 renal it was 96.6%; in the assay with COLO 205 colon it was 105%; in the assay with DU-145 prostate, 110%; in the assay on K-562 leukemia, 91%; in the assay with MALME-3M melanoma, 110%. The growth in the assay with MDA-MB-231 breast was 97.8%; in the assay with RXF 393 renal, 112%; in the assay on SF-268 CNS, 111%; with SF-295 CNS, 106%; with SF-539 CNS it was 98.6%; with UACC-257 melanoma it was 108%. Further, the growth in the assay with M14 melanoma was 95.8%.
`Cn1cc(-c2ccc3c(c2)ncn3-c2ccc(CC(=O)Nc3cc(C(C)(C)C)on3)cc2)cn1`: the growth in the assay on NCI-H23 lung is 30.2%; in the assay on NCI-H322M lung, 8.78% (active); in the assay with HOP-62 NSCLC it was 36.2%; in the assay on NCI-H460 lung, 28.5%; in the assay with HOP-92 NSCLC, 5.11% (active); with NCI-H522 lung, 32.8%. Also, the growth was 19% in the assay on A549/ATCC NSCLC; 17.6% with 786-0 renal; 38.2% in the assay on COLO 205 colon; 19.3% in the assay on DU-145 prostate; 9.77% (active) in the assay on K-562 leukemia; 25.5% with MALME-3M melanoma. For the same molecule, the growth in the assay on MDA-MB-231 breast is 11%; with RXF 393 renal it was -25% (active); with SF-268 CNS, 25.6%; in the assay on SF-295 CNS it was 37.2%; with SF-539 CNS, -15.8% (active); in the assay with UACC-257 melanoma, 67.1%. Also, in the assay on M14 melanoma, the growth is 19.5%.
In the case of `COc1cc(-c2csc(NC(=O)Nc3ccc(Cl)cc3)n2)cc(OC)c1OC`, the growth in the assay with NCI-H23 lung is 11.3%; in the assay with NCI-H322M lung, 64.8%; in the assay on HOP-62 NSCLC, 38.5%; with NCI-H460 lung, 24.9%; in the assay with HOP-92 NSCLC, 7.26% (active); in the assay on NCI-H522 lung, 3.25% (active). For the same molecule, the growth is 17.8% in the assay with A549/ATCC NSCLC; 47.5% in the assay with 786-0 renal; 13.2% in the assay on COLO 205 colon; 36.3% with DU-145 prostate; 9.22% (active) with K-562 leukemia; 61.3% with MALME-3M melanoma. For the same molecule, the growth in the assay on MDA-MB-231 breast was 45.5%; in the assay on RXF 393 renal, 23.4%; in the assay on SF-268 CNS, 51.2%; in the assay on SF-295 CNS, 18%; in the assay on SF-539 CNS, 48.8%; in the assay on UACC-257 melanoma, 22.9%. Further, the growth in the assay with M14 melanoma is 21.1%.
Regarding `Cc1nc2sc(C(=O)Nc3ccccc3)c(N)c2cc1C(C)O` (configuration not stated), the growth is 39% with NCI-H23 lung; 49.9% with NCI-H322M lung; 30.1% in the assay on HOP-62 NSCLC; 11.2% in the assay on NCI-H460 lung; 73% in the assay with HOP-92 NSCLC; 18.3% with NCI-H522 lung. For the same molecule, the growth was 25.6% in the assay with A549/ATCC NSCLC; 31.1% with 786-0 renal; 6.99% (active) in the assay on COLO 205 colon; 18.3% with DU-145 prostate; 16.3% in the assay with K-562 leukemia; 64.2% in the assay on MALME-3M melanoma. Further, the growth in the assay on MDA-MB-231 breast was 51.4%; in the assay with RXF 393 renal, 12.7%; with SF-268 CNS, 53.4%; in the assay with SF-295 CNS it was 21.9%; with SF-539 CNS it was 6.49% (active); in the assay on UACC-257 melanoma it was 64%. Besides, the growth with M14 melanoma was 16.2%.
Regarding `CN(C)CCCn1c2c(c3cc(-c4cccc(S(N)(=O)=O)c4)ccc3c1=O)C(=O)c1ccccc1-2`, the growth is 57.4% in the assay on NCI-H23 lung; 77.3% in the assay on NCI-H322M lung; 53.1% with HOP-62 NSCLC; 14.1% in the assay on NCI-H460 lung; 104% in the assay with HOP-92 NSCLC; 44.9% in the assay with NCI-H522 lung. The growth in the assay on A549/ATCC NSCLC was 64.7%; in the assay with 786-0 renal, 30.6%; in the assay on COLO 205 colon it was 59.1%; with DU-145 prostate, 67.9%; with K-562 leukemia, 33.1%; in the assay with MALME-3M melanoma it was 67.1%. The growth with MDA-MB-231 breast was 94.4%; in the assay with RXF 393 renal it was 85.1%; in the assay with SF-268 CNS it was 51.6%; in the assay on SF-295 CNS it was 50.6%; in the assay on SF-539 CNS, 80.9%; in the assay with UACC-257 melanoma, 97.4%. The growth in the assay with M14 melanoma is 62.7%.
For the molecule `COc1ccccc1N1CCN(CCCOc2ccc(C(=O)/C=C3/C(=O)Nc4ccccc43)cc2)CC1`, the growth was 45.3% in the assay with NCI-H23 lung; 88.7% in the assay on NCI-H322M lung; 38.2% in the assay on HOP-62 NSCLC; 66.4% in the assay on NCI-H460 lung; 18.2% with HOP-92 NSCLC; 65.9% with NCI-H522 lung. Moreover, the growth in the assay with A549/ATCC NSCLC is 76%; with 786-0 renal it was 45.7%; in the assay on COLO 205 colon, 65.5%; in the assay with DU-145 prostate it was 81.8%; in the assay with K-562 leukemia, 17.6%; in the assay with MALME-3M melanoma it was 66.5%. For the same molecule, the growth in the assay with MDA-MB-231 breast is 57%; with RXF 393 renal it was 72.4%; in the assay with SF-268 CNS, 86.9%; in the assay with SF-295 CNS, 71.1%; with SF-539 CNS, 81.5%; with UACC-257 melanoma it was 90.2%. Further, the growth in the assay with M14 melanoma was 66%.
In the case of `C=C(C)[C@@H]1CC[C@]2(C(=O)O)CC[C@]3(C)[C@H](CC[C@@H]4[C@@]5(C)C[C@@H](CC#Cc6ccccc6C)C(=O)C(C)(C)[C@@H]5CC[C@]43C)[C@@H]12`, the growth in the assay on NCI-H23 lung is 18.2%; in the assay on NCI-H322M lung it was 36.4%; in the assay with HOP-62 NSCLC, 32.5%; in the assay on NCI-H460 lung, 16%; in the assay on HOP-92 NSCLC it was 38.1%; with NCI-H522 lung it was -4.68% (active). Further, the growth in the assay on A549/ATCC NSCLC was 26.7%; with 786-0 renal, 34.4%; in the assay on COLO 205 colon, -7.56% (active); with DU-145 prostate it was 34.4%; in the assay on K-562 leukemia it was 14%; with MALME-3M melanoma, 61.1%. Moreover, the growth in the assay with MDA-MB-231 breast is 48.2%; in the assay with RXF 393 renal it was 51.8%; with SF-268 CNS it was 48.4%; with SF-295 CNS, 33.1%; in the assay on SF-539 CNS, 36%; in the assay on UACC-257 melanoma, 39.9%. Moreover, the growth in the assay on M14 melanoma was 40.6%.
